Compound activity deposited in PubChem BioAssay by National Center for Advancing Translational Sciences (NCATS).
DT40 TDP1 CPT: DT40-hTDP1 cell growth loss with CPT; 420,000 tested, 12% active; Potency, µM (series often up to 46.2 µM), most hits filed as inhibitors; chicken DT40 Tdp1-/-;hTDP1 cells + 20 nM CPT, ATP luminescence, 48 h; also: nearly all actives have a fitted effect of over 55% in size
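Chicken DT40 Tdp1-/- cells stably complemented with human TDP1 were seeded at 400 cells/well in medium containing 20 nM camptothecin, exposed to pin-transferred compounds, and grown at 37 °C for at least 48 hr. Viability was read as ATP luminescence.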
IL1B secr inh: inhibitors of inflammasome signaling (IL-1 beta secretion); activity change, % at 57.5 µM; THP-1 LPS/ATP IL-1B secretion, AlphaLISA, 16 h; active compounds read low; AID 743279; 360,000 tested, 4.7% active; in the data active = activity change below about -50%; inconclusive = mostly about -30% to -49%
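Secreted IL-1B measured by AlphaLISA bead assay after 16 h compound exposure of THP-1 cells; compounds (final up to 57.5 uM) added 1 h before LPS (250 ng/mL) and ATP (1.25 mM) stimulation; lower signal means less secretion.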
TGFb SMAD3 inh: inhibitors of TGF-b signaling. HepG2 CAGA-GFP TGF-b/SMAD3 reporter, GFP fluorescence, 18 h; TGF-beta stimulated, 500 pg/mL final. Potency, µM (doses to about 46.1 µM), actives largely listed as inhibitors. 410,000 tested, 1.2% active. AID 588855; also: nearly all actives have a fitted effect of over 65% in size
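Using HEPG2 CAGA-GFP reporter cells at 1000 cells/well, we pinned test compounds, stimulated with recombinant TGF-beta (500 pg/mL final) and measured total well GFP after 18 h.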
TDP1 cell noCPT: qHTS for Inhibitors of human tyrosyl-DNA phosphodiesterase 1 (TDP1): qHTS in cells in absence of CPT; DT40 Tdp1-/- hTDP1 cells, no CPT, ATP luminescence, 48 h; Potency, µM (top dose mostly 46.2 µM), usual class: inhibitors; 420,000 tested, 15% active; AID 686978, 2013; also: nearly all actives have a fitted effect of over 55% in size
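Luminescent ATP content (CellTiter-Glo) served as the growth readout. Knockout chicken DT40 cells expressing human TDP1 were exposed to compounds without camptothecin for a minimum 48 hr at 37 °C.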
HepG2 tox: counter-screen for TGF-b inhibitors: cytotoxicity in HepG2 cells. HepG2 CAGA-GFP viability, ATP luminescence, 18 h. Potency, µM (titrated, usually from 46.1 µM), hits mostly cytotoxic. 410,000 tested, 0.76% active
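HepG2 CAGA-GFP cells (1000/well, DMEM with 1% FBS) received compound, then TGF-beta at 500 pg/mL final, and were incubated 18 hours at 37 degrees C. Viability was read by CellTiter-Glo luminescence. Media-only wells were set as complete cell-killing and DMSO as no toxicity.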
TDP1 block: inhibitors of human tyrosyl-DNA phosphodiesterase TDP1. Q9NUW8. recombinant TDP1, AlphaScreen DNA substrate cleavage. Potency, µM (highest dose often 130 µM), most hits filed as inhibitors. 350,000 tested, 0.28% active; also: nearly all actives have a fitted effect of over 40% in size
Target sequence (Q9NUW8 whole entry, looked up): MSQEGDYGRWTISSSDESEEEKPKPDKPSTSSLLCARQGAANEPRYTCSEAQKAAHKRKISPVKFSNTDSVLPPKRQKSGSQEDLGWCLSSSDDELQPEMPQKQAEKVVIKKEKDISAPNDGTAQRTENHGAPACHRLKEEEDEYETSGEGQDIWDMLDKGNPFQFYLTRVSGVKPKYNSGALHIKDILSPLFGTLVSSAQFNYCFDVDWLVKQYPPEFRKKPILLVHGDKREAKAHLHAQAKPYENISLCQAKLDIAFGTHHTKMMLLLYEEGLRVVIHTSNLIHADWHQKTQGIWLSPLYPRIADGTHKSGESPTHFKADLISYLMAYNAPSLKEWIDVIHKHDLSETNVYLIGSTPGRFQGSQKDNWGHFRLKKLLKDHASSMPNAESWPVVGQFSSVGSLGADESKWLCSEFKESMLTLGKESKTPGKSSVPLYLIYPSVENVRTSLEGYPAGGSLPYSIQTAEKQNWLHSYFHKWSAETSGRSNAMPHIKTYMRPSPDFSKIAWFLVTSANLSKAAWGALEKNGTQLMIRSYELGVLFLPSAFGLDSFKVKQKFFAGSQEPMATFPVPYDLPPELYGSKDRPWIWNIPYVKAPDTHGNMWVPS
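E. coli-derived human Tdp1, 1 nM final. Cpd preinc 15 min RT; substrate 15 nM final, 5 min RT; AS bead mix 10 ug/ml final, 10 min RT. Signal loss = tyrosine-FITC cleavage. No-enzyme wells = max signal.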
Of the large screens only hits and unclear results are named; the others gave an inactive call; ! = a repeat was not active. Most compounds without a hit are left out; they make up all but 19% or so of the library. Unless noted, calls follow the shape of the dose curve; as a rule, active = well fitted curve in the direction sought with a large enough effect; inconclusive = small, poorly fitted or top-dose-only effect, or another doubt; inactive = no such curve, though single readings can be large; an effect the other way counts as inactive or inconclusive.

COc1ccc(Br)cc1CN(C)CC(=O)NCCc1ccc(S(N)(=O)=O)cc1	TDP1 cell noCPT inconclusive (no result: TDP1 block)
COc1ccccc1CN(C)C(=O)c1cccc(S(=O)(=O)N2CCc3ccccc3C2)c1	DT40 TDP1 CPT inconclusive, IL1B secr inh inconclusive, TGFb SMAD3 inh inconclusive, TDP1 cell noCPT 16.4µM
Cc1ccc(C)c(N2CCN(C(=O)CCn3c(=O)c4cccn4c4cccnc43)CC2)c1	DT40 TDP1 CPT inconclusive, TGFb SMAD3 inh inconclusive, TDP1 cell noCPT 20.6µM (no result: IL1B secr inh)
CCC(c1nnnn1-c1c(C)cccc1C)N1CCN(C/C=C/c2ccccc2)CC1 (centres undefined)	DT40 TDP1 CPT 6.51µM, TGFb SMAD3 inh inconclusive, TDP1 cell noCPT 7.31µM (no result: TDP1 block)
CC(Cc1cccs1)NC(=O)c1cccs1 (centres undefined)	none
NS(=O)(=O)c1ccc(NCc2ccccc2OCc2ccccc2F)cc1	DT40 TDP1 CPT inconclusive, TGFb SMAD3 inh inconclusive, TDP1 cell noCPT inconclusive
COC(=O)C1(C(=O)OC)C[C@H](c2ccc(OC)cc2)N(Cc2ccccc2OC)[C@@H]1c1ccc(OC)cc1	DT40 TDP1 CPT inconclusive, IL1B secr inh inconclusive, TDP1 cell noCPT 21µM (no result: TGFb SMAD3 inh, HepG2 tox, TDP1 block)
CC(C)(C)NC(=O)C1CCN(c2nc3ccccc3nc2C(F)(F)F)CC1	TDP1 cell noCPT inconclusive (no result: IL1B secr inh)
COC(=O)c1c(NC(NC(=O)CC(C)C)C(Cl)(Cl)Cl)sc2c1CCC2 (centres undefined)	DT40 TDP1 CPT inconclusive, TGFb SMAD3 inh inconclusive, TDP1 cell noCPT inconclusive
COc1cc2cc(C)c(Br)c(OC)c2cc1OC	DT40 TDP1 CPT inconclusive, TDP1 cell noCPT inconclusive (no result: TDP1 block)
COCCn1c(=O)cnc2cnc(Oc3ccc(OC)cc3)nc21	none (no result: IL1B secr inh, TGFb SMAD3 inh, HepG2 tox, TDP1 block)
COc1ccc(N(C(=O)C2COc3ccccc3O2)C(C(=O)NC2CCCCC2)c2ccccc2)cc1OC (centres undefined)	DT40 TDP1 CPT inconclusive, TDP1 cell noCPT inconclusive
CC1CCN(C(=O)CSc2nc(N)c3c4c(sc3n2)CN(C)CC4)CC1	DT40 TDP1 CPT inconclusive, TDP1 cell noCPT 20.6µM
COc1cccc(Cc2nc3ccccc3nc2SCC(=O)N2CCCCC2C)c1 (centres undefined)	DT40 TDP1 CPT inconclusive, TGFb SMAD3 inh 11.2µM, TDP1 cell noCPT 5.17µM (no result: IL1B secr inh)
O=c1[nH]c(=O)c2nc3c4ccccc4c4ccccc4c3nc2[nH]1	DT40 TDP1 CPT 8.2µM, TDP1 cell noCPT 5.2µM (no result: TDP1 block)
C/C(=N\NC(=O)c1cc2ccccc2cc1O)c1cccs1	IL1B secr inh -50.4, TDP1 cell noCPT 13µM (no result: TDP1 block)
CCn1nc(C)c(CN2CCCCC2C(=O)Nc2ccc(Oc3cccnc3)cc2)c1C (centres undefined)	DT40 TDP1 CPT 9.2µM, TDP1 cell noCPT 16µM
COc1ccccc1CSc1nc2n(n1)C(c1ccccc1)C(C(=O)Nc1ccc(C)cc1)=C(C)N2 (centres undefined)	DT40 TDP1 CPT 16.4µM, TDP1 cell noCPT 23.1µM (no result: IL1B secr inh)
CCS(=O)(=O)N1CCc2cc(C(=O)Nc3cccc(NC(C)=O)c3)ccc21	DT40 TDP1 CPT inconclusive, TDP1 cell noCPT inconclusive (no result: IL1B secr inh)
CCC(C)(C)C(=O)O[C@H]1C[C@@H](C)C=C2C=C[C@H](C)[C@H](CC[C@@H]3C[C@@H](O)CC(=O)O3)[C@H]21	TDP1 cell noCPT 21µM! (no result: TDP1 block)
CCCOc1ccc(C(=O)NNC(=S)NC(=O)c2ccco2)cc1	DT40 TDP1 CPT 3.3µM, TDP1 cell noCPT 2.9µM (no result: TDP1 block)
Nc1ncnc2c1ncn2[C@@H]1O[C@H](CNCc2cccc(C#Cc3ccccc3)c2)[C@@H](O)[C@H]1O	DT40 TDP1 CPT 15µM, TDP1 cell noCPT inconclusive
Cc1ccc(CNC(=O)Cn2cccc2)cc1	none (no result: TDP1 block)
CCC(=O)N1CCc2cc(S(=O)(=O)N3CCCCCC3)ccc21	none
C=CC[C@@H](CC(=O)N(CCO)Cc1ccccc1)C(=O)N[C@H](COC(=O)[C@@H](CC=C)CC(=O)OC(C)(C)C)C(C)(C)C	DT40 TDP1 CPT inconclusive, IL1B secr inh -58.3, TDP1 cell noCPT inconclusive
COC(=O)c1ccc(-n2c(C)cc(C(=O)CCl)c2C)cc1	DT40 TDP1 CPT 2.91µM, IL1B secr inh -98.6, TGFb SMAD3 inh 20µM, TDP1 cell noCPT 2.59µM, HepG2 tox 12.6µM
O=C(O)CCCCCCCCCCCNC(=O)NC12CC3CC(CC(C3)C1)C2	none
